# Measured values reported in the supplement of paper PMC3334620.
# Whole data set: some 33,000 sequences, median “E-score (-0.5 to 0.5)” near -0.053, cut for the highest 2% near 0.37. Many of the other results were omitted from the sample, so the highest values are more common in it than they were.
# Molecular target: Hap1 (UniProt P0CE41)
# Experiment: PBM E-score (8-mer binding enrichment) (E-score (-0.5 to 0.5)); higher = stronger / more preferred TF binding
# Conditions: protein concentration: 200 nM; construct: GST-DNA-binding domain
# Method in brief: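 Universal all-10-mer Agilent arrays, double-stranded by primer extension on fresh or once-stripped slides, were probed with about 100-200 nM GST-tagged yeast transcription factors made by PURExpress. Fluorescent anti-GST detected bound protein, and masliner normalised the scans. E-scores from the Universal PBM Analysis Suite were given to each ungapped eight-base word pooled with its reverse complement.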
# Chain of UniProt P0CE41 (P0CE41 whole entry): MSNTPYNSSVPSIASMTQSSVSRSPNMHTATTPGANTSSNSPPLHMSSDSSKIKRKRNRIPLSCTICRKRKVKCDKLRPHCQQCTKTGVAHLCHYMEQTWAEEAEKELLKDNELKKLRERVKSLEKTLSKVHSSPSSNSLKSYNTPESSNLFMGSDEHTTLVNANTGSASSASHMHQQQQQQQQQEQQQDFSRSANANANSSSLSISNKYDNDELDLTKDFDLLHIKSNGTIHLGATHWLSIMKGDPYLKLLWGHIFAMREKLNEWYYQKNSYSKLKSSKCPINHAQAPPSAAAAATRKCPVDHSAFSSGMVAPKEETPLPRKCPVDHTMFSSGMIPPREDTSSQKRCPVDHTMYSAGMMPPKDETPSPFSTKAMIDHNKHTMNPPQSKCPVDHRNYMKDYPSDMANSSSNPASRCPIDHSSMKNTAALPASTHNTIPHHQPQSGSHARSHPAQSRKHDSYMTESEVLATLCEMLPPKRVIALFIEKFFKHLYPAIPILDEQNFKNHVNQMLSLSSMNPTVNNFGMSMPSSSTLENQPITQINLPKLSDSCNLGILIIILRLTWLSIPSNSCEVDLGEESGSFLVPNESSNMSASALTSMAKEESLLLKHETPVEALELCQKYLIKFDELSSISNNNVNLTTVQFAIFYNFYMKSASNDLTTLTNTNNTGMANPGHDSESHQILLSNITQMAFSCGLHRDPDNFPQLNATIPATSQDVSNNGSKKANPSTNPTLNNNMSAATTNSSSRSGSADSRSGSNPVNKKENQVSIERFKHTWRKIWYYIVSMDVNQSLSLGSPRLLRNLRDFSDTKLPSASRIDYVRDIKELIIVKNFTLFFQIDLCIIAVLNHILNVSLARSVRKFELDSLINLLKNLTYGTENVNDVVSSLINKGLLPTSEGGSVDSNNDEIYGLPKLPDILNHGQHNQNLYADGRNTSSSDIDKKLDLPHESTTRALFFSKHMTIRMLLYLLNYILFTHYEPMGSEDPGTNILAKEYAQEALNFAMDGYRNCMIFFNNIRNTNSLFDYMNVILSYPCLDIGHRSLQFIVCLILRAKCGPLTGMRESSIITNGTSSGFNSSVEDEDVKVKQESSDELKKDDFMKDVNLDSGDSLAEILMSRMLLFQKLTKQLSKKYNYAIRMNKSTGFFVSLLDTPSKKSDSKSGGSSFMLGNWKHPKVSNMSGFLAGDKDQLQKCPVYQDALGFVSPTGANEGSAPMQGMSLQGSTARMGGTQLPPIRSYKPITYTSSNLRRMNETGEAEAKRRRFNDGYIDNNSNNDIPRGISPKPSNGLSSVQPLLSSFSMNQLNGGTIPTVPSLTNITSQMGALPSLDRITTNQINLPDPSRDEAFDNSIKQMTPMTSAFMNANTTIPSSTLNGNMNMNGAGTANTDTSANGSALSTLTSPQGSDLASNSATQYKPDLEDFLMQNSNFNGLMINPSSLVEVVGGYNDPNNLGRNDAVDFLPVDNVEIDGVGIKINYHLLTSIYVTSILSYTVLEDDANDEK
row,Sequence,PBM E-score
1,GGGCATTA,0.0704
2,AAAAACTC,0.0741
3,GGCCCGGA,0.409
4,GAACGCAA,-0.0397
5,ACCGCAGT,0.106
6,ACCCGGAA,0.346
7,GGAAAACA,0.139
8,ACCCCGAC,0.308
9,AGATCCGC,0.263
10,TCGGAAAA,0.402
11,ACTAAGCC,0.094
12,GGGACGGA,0.227
13,GTCACGGA,0.371
14,GTCTCCGA,0.332
15,GGCAGGAC,0.0548
16,ATCGGGCC,0.324
17,CCCGAGGA,0.192
18,GGGCGGAC,0.279
19,GTGTGTGA,-0.201
20,AAGCCGAG,0.372
21,GCCCGGTA,0.38
22,GCGTCACC,-0.0889
23,CTCGGATA,0.371
24,AGACTGAG,-0.208
25,CCCGTCCG,0.314

row,Sequence,PBM E-score
1,AGAGTTAA,-0.105
2,TCATAGGA,-0.112
3,CGGAGCGC,0.258
4,GCCGGAAA,0.395
5,GAAGACTA,-0.0051
6,AGGCCGAG,0.303
7,ACCGAGCG,0.384
8,CGGGCGAC,0.304
9,CGGTCATC,0.192
10,CGAAATAA,0.182
11,ACAGATCA,-0.0146
12,ATAGCCCG,0.173
13,TATCCGAA,0.364
14,GGGAATAA,0.396
15,CCCCTGTA,-0.154
16,TAGACACA,-0.156
17,CTTCAAGA,-0.235
18,TAAAGCAA,-0.0198
19,CGGCCTTC,0.301
20,GGGCACCA,-0.0557
21,CCGCGGAA,0.317
22,GGCCCGAA,0.384
23,TGCGGTAA,0.042
24,AGGAGAAG,-0.149
25,GAGCGTTA,-0.121

row,Sequence,PBM E-score
1,CGCTCGGA,0.404
2,CACCACAA,-0.117
3,AGCTGTGC,-0.224
4,CGGACTTA,0.488
5,CGGTCGTA,0.383
6,ATTTCTGG,-0.13
7,AATTCCGT,0.414
8,CCGGTAAG,0.391
9,GGACCCAA,0.124
10,CCGATAGA,0.405
11,TACCATGA,-0.347
12,GCTGATTA,-0.00254
13,CTCGCCGA,0.276
14,TGACAGAA,-0.247
15,TACGGACA,0.291
16,GGGTCCCA,-0.0688
17,CGTCCAAG,-0.111
18,AGTTGCGC,0.0784
19,GCTCTACA,-0.124
20,ACATCGCA,-0.0398
21,ACGGGCCA,0.226
22,ATCCCCGG,0.426
23,CCGCGGTA,0.303
24,ATCCCCGC,0.371
25,ACAGGGCC,0.115

row,Sequence,PBM E-score
1,GAGGGCGA,0.0665
2,ACCCGGGT,0.393
3,AAGTGACA,-0.105
4,AACTGCCA,-0.186
5,ACTTATCG,0.415
6,GACGGACC,0.285
7,AAACGCCA,0.0524
8,CAACTCCC,0.0886
9,CTTCCGGC,0.275
10,AATTCCTG,-0.0671
11,GGGAGTAA,0.147
12,ATGTCCCC,0.0493
13,CTAACCCC,0.235
14,ACTCCGGG,0.39
15,GGGAGAAA,0.0441
16,GGGGAGGA,0.093
17,CGGAAGCC,0.199
18,GCGGATAA,0.294
19,ACACCTGA,-0.135
20,AACCCGAT,0.375
21,GGGCGGTA,0.315
22,AGGACAAA,-0.016
23,AGCCCTTA,-0.128
24,GAAAGAGC,-0.138
25,ACGCCCGC,0.183

row,Sequence,PBM E-score
1,ATTTACCG,0.376
2,ACCGGGCC,0.373
3,GAAAATCC,0.167
4,ACCCGGCG,0.283
5,CGGAGATA,0.495
6,CAACTGGG,-0.122
7,GCCGTCCA,0.0557
8,ATTCGGGA,0.197
9,CATCACAG,-0.258
10,TCGCCCGA,0.362
11,CACAGTCA,-0.284
12,CTCCCCGC,0.204
13,GGTGATAA,0.378
14,ACCGGGCA,0.288
15,GACTCCGA,0.301
16,CAGTCGAA,-0.204
17,AGGCCCGA,0.279
18,GGAGATAA,0.455
19,GCGATTCC,0.211
20,GTCGGATA,0.339
21,GGGGACCC,-0.043
22,GGATACAC,0.132
23,AGCGTAGA,-0.0389
24,GTCCTACA,0.145
25,GTCGGGGA,0.301

row,Sequence,PBM E-score
1,CAAATAAG,0.0685
2,GGTCCAAC,0.13
3,CGCGATAA,0.115
4,AGTTCCGG,0.394
5,GGGGAATA,0.107
6,CCTAAAAA,0.00566
7,CCTAGTTC,-0.00076
8,CGTACCTC,-0.0658
9,GGGGTTAC,0.218
10,GGTCTGCA,0.0455
11,ACTTCCGC,0.249
12,CAAGTCCA,-0.222
13,CCCGATCC,0.31
14,AGTTGAGC,-0.188
15,CGGAACTA,0.436
16,AACAGGCT,-0.152
17,TAGTTTCA,-0.024
18,TATTCCGA,0.357
19,CTCCGATA,0.432
20,CGCTCCGA,0.324
21,GCCCGATA,0.423
22,ACGCGAAA,-0.00838
23,CGCGTAAA,0.188
24,ATGGTTTG,0.0601
25,GTCGGAAA,0.361

row,Sequence,PBM E-score
1,CCACATCA,-0.064
2,GGGATGTA,0.124
3,CCGGACGG,0.444
4,CCTTGAGA,-0.0628
5,CATCGAGG,-0.23
6,ACCGCCGG,0.365
7,TAGGCTAA,-0.138
8,GATGAGCA,-0.0729
9,TCGGAACA,0.349
10,AAGGGGGA,-0.179
11,AAGTCCAA,-0.00743
12,AATGATCA,-0.179
13,GGGAGTTA,0.247
14,ATCAAGAG,-0.172
15,CCTGCCGA,0.156
16,GAGGAACC,-0.0105
17,AATTACCC,0.0864
18,GTCCCGAC,0.243
19,GCCTGCAC,-0.137
20,CTACCGGA,0.412
21,ACCGACGT,0.185
22,CCCGCAAC,0.277
23,AACGGATA,0.398
24,AACCTGTG,-0.315
25,ACCGGGGG,0.379

row,Sequence,PBM E-score
1,CACGGATA,0.298
2,ACATCCGT,0.213
3,GCCCCGTA,0.0466
4,AGTTTCTA,-0.167
5,CAAGGGGA,-0.0784
6,ACGAGCGG,0.161
7,GCCCGAAC,0.298
8,CTCCGACC,0.359
9,AACTCGGC,0.316
10,ATTCGGGG,0.393
11,AATCCGCT,0.243
12,CAGTCCGG,0.364
13,GGCAAGCC,-0.0221
14,AAAATCCC,0.0176
15,AGATAAGC,-0.0608
16,ACGGATGA,0.228
17,ACCGGGTC,0.194
18,GATCCGGC,0.375
19,CCGGCAAA,0.387
20,GCACTGGA,-0.275
21,GATGAGGC,-0.0801
22,CCGGACAC,0.351
23,CCCGGGCC,0.387
24,GCGGAAAA,0.286
25,CGGAGAAA,0.413

row,Sequence,PBM E-score
1,CATCCTCA,-0.154
2,CCGCCGGC,0.373
3,ACTGATAG,-0.267
4,GGCGAACC,0.0857
5,GGGCTTTA,0.132
6,ACCGGAGA,0.43
7,CCCACCGC,0.153
8,AGGTTCAA,-0.0501
9,AGTCCGAT,0.432
10,CTTCTGAC,-0.224
11,TCCGGCGA,0.362
12,CCGAGAGA,0.309
13,CGGTGATA,0.428
14,ACGATACG,-0.263
15,AGTCAAAG,-0.13
16,CAACTGTA,-0.234
17,ACCTCGTA,-0.0139
18,AAAGTGCT,-0.21
19,CGGAAGTA,0.38
20,CACGCTAA,-0.0232
21,GTCCACAC,0.0984
22,CATGGTGA,-0.0558
23,AAGTCCGT,0.417
24,ATATCCTC,0.0211
25,AGTTACCG,0.266

row,Sequence,PBM E-score
1,TATCTCAA,-0.0851
2,AAGTGCAC,-0.0983
3,CTCTGGCA,-0.217
4,ACCTCGAA,-0.135
5,GATATCGC,0.304
6,CGATTTAA,0.0314
7,CCGATACA,0.43
8,ATCGGCCC,0.379
9,AACCCGGA,0.371
10,GGATCGAC,0.17
11,TCCGAGCA,0.402
12,AGACGCGG,0.0872
13,AATCGGGA,0.159
14,CCCTTAAG,0.13
15,AGTTCTTA,0.0534
16,GTCCGAAC,0.426
17,CCGTCCGA,0.399
18,ACAAGGGC,-0.112
19,GTCGAAAA,-0.0295
20,CTCCGAAA,0.41
21,GTTCCGCA,0.209
22,AAACCCGG,0.454
23,CCGGACGA,0.431
24,CTAGCCGA,0.25
25,ATACCGTA,0.092

row,Sequence,PBM E-score
1,CTTCGACA,-0.309
2,TTCCGAAA,0.363
3,TAGCCGAA,0.314
4,GGACGGAC,0.358
5,GGCAAGGA,-0.0722
6,ATCTGCCG,0.318
7,GACCCGTC,0.0739
8,CGCCGTCC,0.0969
9,AACCGAGT,0.157
10,AGAGGGCA,-0.162
11,CCGGAATC,0.416
12,ATGCCGGG,0.217
13,AACCCCCG,0.262
14,GCCGGTAA,0.422
15,TAATTAGA,0.0224
16,GCCTGCTA,-0.152
17,CGGGTGGC,0.152
18,CGGTTTCA,0.263
19,GGGAAATA,0.13
20,CCCCGGAC,0.397
21,CCTAGGGA,-0.112
22,CATCGGCG,0.264
23,CCGGTTAC,0.279
24,GCATTAGA,-0.112
25,ACCGGTAT,0.424

row,Sequence,PBM E-score
1,CGGACGTA,0.443
2,AACCGATT,0.263
3,AAAACAAA,0.043
4,AGTTAGGC,-0.113
5,GCCGACCC,0.139
6,AGTCCGGG,0.393
7,AAAATTAT,0.122
8,AACGGCCT,0.074
9,TATCGGGA,0.393
10,GCGGACCC,0.266
11,GATTTTGC,-0.0335
12,ACTGGGGA,-0.016
13,GGCGATAA,0.392
14,ATAACTCG,0.205
15,AATATCGA,0.0281
16,GGGGCGAA,0.127
17,AGACACTC,-0.185
18,CATCCGTA,0.2
19,AACACCAA,-0.314
20,AAGGAAGT,0.113
21,GCTCCGAC,0.212
22,AATGGGCG,-0.0792
23,ATGTCCGC,0.374
24,CGGATAAA,0.381
25,CGGAGTAA,0.37

row,Sequence,PBM E-score
1,AATATCGG,0.443
2,AATCCCCG,0.403
3,ATCGGAAC,0.318
4,ACAGCACT,-0.0793
5,ATGGGAGA,-0.315
6,CGTTCGGA,0.412
7,CCAGCACG,-0.13
8,AAAGAATT,-0.0164
9,GTCATGAC,-0.111
10,TCGGTAAA,0.249
11,AGATATCC,0.192
12,CTGCTCCA,-0.239
13,CTCACCGA,0.157
14,CACATCGC,0.0343
15,AACAAATC,-0.00416
16,AGCGGAGC,0.223
17,CTCCGAAC,0.415
18,AGATACAC,-0.0669
19,AATCCCGG,0.397
20,AACCGGTG,0.329
21,CTCCTATA,-0.327
22,AGCGGAAA,0.318
23,ACTCCCAT,-0.176
24,CAGGAGAA,-0.147
25,CCCTCGGC,0.268

row,Sequence,PBM E-score
1,CCATAGGA,-0.258
2,ACGCAAAG,-0.0974
3,GGGTTATA,0.0789
4,AACTCGGA,0.345
5,ATCTCCAG,0.0473
6,CCGAAAGA,0.319
7,CATGGTGG,-0.137
8,ACCCTGGC,-0.146
9,AACTGAAT,-0.215
10,CACCGGGA,0.261
11,ACCCAGTA,-0.253
12,CGTGAAAC,-0.0905
13,CGGACCGC,0.367
14,ACGATAAG,0.245
15,CGGCTTTA,0.464
16,ACTCGTCG,-0.172
17,AAGCCCGT,0.232
18,CGCCGGTA,0.345
19,ACAGTGCT,-0.138
